Reference: the supplement of paper PMC6555819

system: FXR:RXRa (NR concentration 270 nM, RXRa partner concentration 90 nM); assay: PBM binding z-score (relative to random genomic background probes); higher = stronger binding; sequences stand for … in GC…GCGATTGACAGCGTAGAATGAAGG
Method in brief: (§1)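 Scanned fluorescence from custom Agilent 4×180K protein-binding microarrays was regression-normalized. Binding z-scores use random background probes as reference. Ligand-free nuclear receptor dimers were incubated on the arrays for 1 h and detected with antibodies against each partner (one per run).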

Sequence	PBM binding z-score
CCGAGTAGGTTACGAGGGGGCAGTCAGTGCGAAT	2.18
CAGAGTAGGTTACGAGGGGGCATTCAGTGCGAAT	3.11
TCGAGTAGGATACGGGGGCATTCAGGGATGAAGA	1.26
CCGAGTAGGTTACGAGGAGGCATTCAGTGCGAAT	-0.167
CTATGTAGGTTAAGGGGGTCATTCATTTTGAAAG	4.9
CCGAGTAGGTTACGAGGGGGCATTCTGTGCGAAT	2.88
TCGAGTATGTTACGGGGGCATTCAGGGATGAAGA	2.26
TCGAGTAGGTTACGGGGGCATTCTGGGATGAAGA	2.21
CTATGAAGGTTAAGGGGGTCATTCAGTTTGAAAG	5.47
CCGAGTAGGTTACGTGGGGGCATTCAGTGCGAAT	2.27
CCGAGTAGGTTACGAGGGGGCATTGAGTGCGAAT	2.26
CCGAGTAGGTTACGAGGGGGCACTCAGTGCGAAT	2.63
TCGAGTAGGTTACGGGGGCCTTCAGGGATGAAGA	1.17
TCGAGTAGGTTACGCGGGCATTCAGGGATGAAGA	0.576
TCGAGTAGGTTACGGGGTCATTCAGGGATGAAGA	6.23
CTATGTAGGTTCAGGGGGTCATTCAGTTTGAAAG	5.43
TCGAGTAGGTTACGGGGGCTTTCAGGGATGAAGA	1.64

system: LXRa:RXRa (NR concentration 270 nM, RXRa partner concentration 90 nM); assay: as above
Method in brief: as §1

Sequence	PBM binding z-score
CTATGTAGGTTAAGGGGGTCATTCAGTTTGAAAG	5.08
CCGAGTAGGTTACGAGGGGGCATGCAGTGCGAAT	6.78
TCGAGCAGGTTACGGGGGCATTCAGGGATGAAGA	2.64
CTATGTAGGTTAAGGGGGCCATTCAGTTTGAAAG	1.83
TCGGGTAGGTTACGGGGGCATTCAGGGATGAAGA	4.06
CTATGTAGGTTAAGGGGGTCTTTCAGTTTGAAAG	1.5
CTGTGTAGGTTAAGGGGGTCATTCAGTTTGAAAG	4.93
CTATGTAGATTAAGGGGGTCATTCAGTTTGAAAG	4.72
CCGAGTAGGTTACGAGGGGGTATTCAGTGCGAAT	5.34
TCGAGTAGGTTAAGGGGGCATTCAGGGATGAAGA	2.79
CCGATTAGGTTACGAGGGGGCATTCAGTGCGAAT	7.34
CTATGTAGGTTAAGCGGGTCATTCAGTTTGAAAG	2.59
CTATGTAGGTTAAGGGGGTCATGCAGTTTGAAAG	4.98
CTATGTAGGTTAAGGGGGGCATTCAGTTTGAAAG	3.64
CTATGTAGGTTAAAGGGGTCATTCAGTTTGAAAG	5.21
CCGAGTAGGTCACGAGGGGGCATTCAGTGCGAAT	6.71
TCGAGTAGGTTATGGGGGCATTCAGGGATGAAGA	2.24
CTGAGTAGGTTACGAGGGGGCATTCAGTGCGAAT	7.17
TCGAGTAGGTTACGGGGGCATTCCGGGATGAAGA	2.91
CCGAGTAGGTTAAGAGGGGGCATTCAGTGCGAAT	6.72

Sequence	PBM binding z-score
TCGAGTACGTTACGGGGGCATTCAGGGATGAAGA	1.79
CTATGTAGGTAAAGGGGGTCATTCAGTTTGAAAG	4.67
CCGAGTAGGTTACGAGGGGGCAGTCAGTGCGAAT	6.39
CAGAGTAGGTTACGAGGGGGCATTCAGTGCGAAT	7.18
TCGAGTAGGATACGGGGGCATTCAGGGATGAAGA	1.43
CCGAGTAGGTTACGAGGAGGCATTCAGTGCGAAT	4.4
CTATGTAGGTTAAGGGGGTCATTCATTTTGAAAG	4.91
CCGAGTAGGTTACGAGGGGGCATTCTGTGCGAAT	7.2
TCGAGTATGTTACGGGGGCATTCAGGGATGAAGA	2.6
TCGAGTAGGTTACGGGGGCATTCTGGGATGAAGA	2.51
CTATGAAGGTTAAGGGGGTCATTCAGTTTGAAAG	5.4
CCGAGTAGGTTACGTGGGGGCATTCAGTGCGAAT	7.98
CCGAGTAGGTTACGAGGGGGCATTGAGTGCGAAT	7.11
CCGAGTAGGTTACGAGGGGGCACTCAGTGCGAAT	6.57
TCGAGTAGGTTACGGGGGCCTTCAGGGATGAAGA	1.71
TCGAGTAGGTTACGCGGGCATTCAGGGATGAAGA	0.477
TCGAGTAGGTTACGGGGTCATTCAGGGATGAAGA	5.46
CTATGTAGGTTCAGGGGGTCATTCAGTTTGAAAG	5.56
TCGAGTAGGTTACGGGGGCTTTCAGGGATGAAGA	2.06

system: LXRa homodimer (NR concentration 270 nM); assay: as above
Method in brief: as §1

Sequence	PBM binding z-score
CTATGTAGGTTAAGGGGGTCATTCAGTTTGAAAG	3.54
CCGAGTAGGTTACGAGGGGGCATGCAGTGCGAAT	0.861
TCGAGCAGGTTACGGGGGCATTCAGGGATGAAGA	0.7
CTATGTAGGTTAAGGGGGCCATTCAGTTTGAAAG	0.578
TCGGGTAGGTTACGGGGGCATTCAGGGATGAAGA	2.17
CTATGTAGGTTAAGGGGGTCTTTCAGTTTGAAAG	0.399
CTGTGTAGGTTAAGGGGGTCATTCAGTTTGAAAG	3.47
CTATGTAGATTAAGGGGGTCATTCAGTTTGAAAG	3.33
CCGAGTAGGTTACGAGGGGGTATTCAGTGCGAAT	0.455
TCGAGTAGGTTAAGGGGGCATTCAGGGATGAAGA	1.01
CCGATTAGGTTACGAGGGGGCATTCAGTGCGAAT	1.59
CTATGTAGGTTAAGCGGGTCATTCAGTTTGAAAG	0.655
CTATGTAGGTTAAGGGGGTCATGCAGTTTGAAAG	1.95
CTATGTAGGTTAAGGGGGGCATTCAGTTTGAAAG	1.74
CTATGTAGGTTAAAGGGGTCATTCAGTTTGAAAG	4.18
CCGAGTAGGTCACGAGGGGGCATTCAGTGCGAAT	1.59
TCGAGTAGGTTATGGGGGCATTCAGGGATGAAGA	0.602
CTGAGTAGGTTACGAGGGGGCATTCAGTGCGAAT	2.04
TCGAGTAGGTTACGGGGGCATTCCGGGATGAAGA	0.0862
CCGAGTAGGTTAAGAGGGGGCATTCAGTGCGAAT	1.5

Sequence	PBM binding z-score
TCGAGTACGTTACGGGGGCATTCAGGGATGAAGA	-0.186
CTATGTAGGTAAAGGGGGTCATTCAGTTTGAAAG	2.77
CCGAGTAGGTTACGAGGGGGCAGTCAGTGCGAAT	0.422
CAGAGTAGGTTACGAGGGGGCATTCAGTGCGAAT	2.11
TCGAGTAGGATACGGGGGCATTCAGGGATGAAGA	0.346
CCGAGTAGGTTACGAGGAGGCATTCAGTGCGAAT	-0.319
CTATGTAGGTTAAGGGGGTCATTCATTTTGAAAG	3.28
CCGAGTAGGTTACGAGGGGGCATTCTGTGCGAAT	1.77
TCGAGTATGTTACGGGGGCATTCAGGGATGAAGA	0.591
TCGAGTAGGTTACGGGGGCATTCTGGGATGAAGA	0.493
CTATGAAGGTTAAGGGGGTCATTCAGTTTGAAAG	3.45
CCGAGTAGGTTACGTGGGGGCATTCAGTGCGAAT	1.53
CCGAGTAGGTTACGAGGGGGCATTGAGTGCGAAT	1.25
CCGAGTAGGTTACGAGGGGGCACTCAGTGCGAAT	0.708
TCGAGTAGGTTACGGGGGCCTTCAGGGATGAAGA	0.239
TCGAGTAGGTTACGCGGGCATTCAGGGATGAAGA	-0.0246
TCGAGTAGGTTACGGGGTCATTCAGGGATGAAGA	1.76
CTATGTAGGTTCAGGGGGTCATTCAGTTTGAAAG	4.57
TCGAGTAGGTTACGGGGGCTTTCAGGGATGAAGA	0.118
